# Test results taken from PubChem BioAssay (NCI).
# Where “and” joins values, the source holds several entries; their conditions need not be identical. Identical values can stand only once. The panel holds about 83,000 compounds, 20% with a hit somewhere; the sample as a whole holds those more often.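 The test compound was applied at a single concentration to cells in 96-well plates for 48 hours, and percent growth was recorded.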 Calls of active or inactive are those of the source. The calls were made as follows: active = growth percent below 10; inactive = the rest.
# Tests used:
# Assay in all cases: NCI-60 one-dose screen, 48 h (100 = growth as untreated, 0 = no growth, -100 = all killed)
# [1] = tested on: DU-145 prostate
# [2] = tested on: K-562 leukemia
# [3] = tested on: MALME-3M melanoma
# [4] = tested on: MDA-MB-231 breast
# [5] = tested on: RXF 393 renal
# [6] = tested on: SF-268 CNS
# [7] = tested on: SF-295 CNS
# [8] = tested on: SF-539 CNS
# [9] = tested on: UACC-257 melanoma
# [10] = tested on: M14 melanoma
smiles,measurement,setting,value
COc1ccc(Cl)cc1Nc1nc(C(F)(F)F)ccc1C(=O)N/N=C/c1ccc(N(C)C)cc1,growth,[1]; 10 µM unless noted,117% (inactive)
same,growth,[2]; 10 µM unless noted,122% (inactive)
same,growth,[3]; 10 µM unless noted,92.2% (inactive)
same,growth,[4]; 10 µM unless noted,72.9% (inactive)
same,growth,[5]; 10 µM unless noted,75.6% (inactive)
same,growth,[6]; 10 µM unless noted,107% (inactive)
same,growth,[7]; 10 µM unless noted,154% (inactive)
same,growth,[8]; 10 µM unless noted,115% (inactive)
same,growth,[9]; 10 µM unless noted,110% (inactive)
same,growth,[10]; 10 µM unless noted,81.3% (inactive)
Cc1ccc(/C=C/c2c(C(=O)/C=C/c3ccccc3)c(C)nc3ccccc23)cc1,growth,[1]; 10 µM unless noted,12.8% (inactive)
same,growth,[2]; 10 µM unless noted,8.62% (active)
same,growth,[3]; 10 µM unless noted,-1.88% (active)
same,growth,[4]; 10 µM unless noted,30.8% (inactive)
same,growth,[5]; 10 µM unless noted,-3.35% (active)
same,growth,[6]; 10 µM unless noted,54.1% (inactive)
same,growth,[7]; 10 µM unless noted,31.9% (inactive)
same,growth,[8]; 10 µM unless noted,-23.2% (active)
same,growth,[9]; 10 µM unless noted,12.3% (inactive)
same,growth,[10]; 10 µM unless noted,17.6% (inactive)
CCOc1ccc(N2C(N)=NC(N)=NC2(C)C)cc1,growth,[1]; 10 µM unless noted,15.3% (inactive) and 104% (inactive)
same,growth,[2]; 10 µM unless noted,10% (inactive) and 72.3% (inactive)
same,growth,[3]; 10 µM unless noted,25.3% (inactive) and 91.9% (inactive)
same,growth,[4]; 10 µM unless noted,49.5% (inactive) and 102% (inactive)
same,growth,[5]; 10 µM unless noted,-4.94% (active) and 98.1% (inactive)
same,growth,[6]; 10 µM unless noted,42.1% (inactive) and 97.5% (inactive)
same,growth,[7]; 10 µM unless noted,-31.9% (active) and 95.8% (inactive)
same,growth,[8]; 10 µM unless noted,-29.1% (active) and 92.4% (inactive)
same,growth,[9]; 10 µM unless noted,19.3% (inactive) and 72.1% (inactive)
same,growth,[10]; 10 µM unless noted,24.2% (inactive) and 89.3% (inactive)
O=C1CCc2c(sc3[nH]c(=S)n(Cc4ccc(Cl)cc4)c(=O)c23)C1,growth,[1]; 10 µM unless noted,23.7% (inactive)
same,growth,[2]; 10 µM unless noted,11% (inactive)
same,growth,[3]; 10 µM unless noted,1.17% (active)
same,growth,[4]; 10 µM unless noted,-24.7% (active)
same,growth,[5]; 10 µM unless noted,5.18% (active)
same,growth,[6]; 10 µM unless noted,18.7% (inactive)
same,growth,[7]; 10 µM unless noted,-6.67% (active)
same,growth,[8]; 10 µM unless noted,-57.4% (active)
same,growth,[9]; 10 µM unless noted,-14.9% (active)
same,growth,[10]; 10 µM unless noted,12.4% (inactive)
CC(=O)/C=C/c1ccc(N(C)Cc2ccc(C(C)(C)C)cc2)cc1,growth,[1]; 10 µM,96.6% (inactive)
same,growth,[1]; 100 µM,0.731% (active)
same,growth,[2]; 10 µM,59.5% (inactive)
same,growth,[2]; 100 µM,-12.4% (active)
same,growth,[3]; 10 µM,89.3% (inactive)
same,growth,[3]; 100 µM,-88.1% (active)
same,growth,[4]; 10 µM,103% (inactive)
same,growth,[4]; 100 µM,-70.6% (active)
same,growth,[5]; 10 µM,106% (inactive)
same,growth,[5]; 100 µM,-90.6% (active)
same,growth,[6]; 10 µM,102% (inactive)
same,growth,[6]; 100 µM,-76.8% (active)
same,growth,[7]; 10 µM,88.9% (inactive)
same,growth,[7]; 100 µM,-30.4% (active)
same,growth,[8]; 10 µM,98.9% (inactive)
same,growth,[8]; 100 µM,-69% (active)
same,growth,[9]; 10 µM,84.6% (inactive)
same,growth,[9]; 100 µM,-76.5% (active)
same,growth,[10]; 10 µM,79.5% (inactive)
same,growth,[10]; 100 µM,-65.3% (active)
CCN(CC)CCOc1ccccc1C,growth,[1]; 10 µM unless noted,113% (inactive)
same,growth,[2]; 10 µM unless noted,97.5% (inactive)
same,growth,[3]; 10 µM unless noted,105% (inactive)
same,growth,[4]; 10 µM unless noted,103% (inactive)
same,growth,[5]; 10 µM unless noted,160% (inactive)
same,growth,[6]; 10 µM unless noted,120% (inactive)
same,growth,[7]; 10 µM unless noted,101% (inactive)
same,growth,[8]; 10 µM unless noted,93.7% (inactive)
same,growth,[9]; 10 µM unless noted,106% (inactive)
same,growth,[10]; 10 µM unless noted,98.8% (inactive)
CCOC(=O)C(=CCC(C)C)C(=O)OCC,growth,[1]; 10 µM unless noted,99.3% (inactive)
same,growth,[2]; 10 µM unless noted,125% (inactive)
same,growth,[3]; 10 µM unless noted,120% (inactive)
same,growth,[4]; 10 µM unless noted,99.6% (inactive)
same,growth,[5]; 10 µM unless noted,113% (inactive)
same,growth,[6]; 10 µM unless noted,94.9% (inactive)
same,growth,[7]; 10 µM unless noted,120% (inactive)
same,growth,[8]; 10 µM unless noted,95.7% (inactive)
same,growth,[9]; 10 µM unless noted,110% (inactive)
same,growth,[10]; 10 µM unless noted,95.7% (inactive)
Cc1ccc(C(=O)Nc2ccc(CN3CCN(C)CC3)c(C(F)(F)F)c2)cc1C#Cc1cnc(N)cc1C#N,growth,[1]; 10 µM unless noted,-53.1% (active)
same,growth,[2]; 10 µM unless noted,-41.5% (active)
same,growth,[3]; 10 µM unless noted,-79.2% (active)
same,growth,[4]; 10 µM unless noted,-67% (active)
same,growth,[5]; 10 µM unless noted,-88.6% (active)
same,growth,[6]; 10 µM unless noted,-14.7% (active)
same,growth,[7]; 10 µM unless noted,-68.1% (active)
same,growth,[8]; 10 µM unless noted,-94.8% (active)
same,growth,[9]; 10 µM unless noted,-23.6% (active)
same,growth,[10]; 10 µM unless noted,-80.8% (active)
O=C(Nc1cc(C(F)(F)F)cc(C(F)(F)F)c1)c1cc(Cl)ccc1O,growth,[1]; 10 µM unless noted,14.4% (inactive) and 5.91% (active)
same,growth,[2]; 10 µM unless noted,2.85% (active) and 5.08% (active)
same,growth,[3]; 10 µM unless noted,-38.3% (active) and -37.1% (active)
same,growth,[4]; 10 µM unless noted,-11.4% (active) and -22.8% (active)
same,growth,[5]; 10 µM unless noted,-40% (active) and -5.38% (active)
same,growth,[6]; 10 µM unless noted,11.7% (inactive) and -7.95% (active)
same,growth,[7]; 10 µM unless noted,-63.1% (active) and -66.9% (active)
same,growth,[8]; 10 µM unless noted,-31% (active) and -18% (active)
same,growth,[9]; 10 µM unless noted,-52.7% (active) and -18.1% (active)
same,growth,[10]; 10 µM unless noted,-6.08% (active) and -32.7% (active)
CS(=O)(=O)Nc1cc(-c2ccc3ncnc(Nc4ccc(F)c(Cl)c4)c3c2)cnc1Cl,growth,[1]; 10 µM unless noted,16.3% (inactive)
same,growth,[2]; 10 µM unless noted,18.7% (inactive)
same,growth,[3]; 10 µM unless noted,-15.5% (active)
same,growth,[4]; 10 µM unless noted,5.12% (active)
same,growth,[5]; 10 µM unless noted,-34.2% (active)
same,growth,[6]; 10 µM unless noted,12.3% (inactive)
same,growth,[7]; 10 µM unless noted,-17.5% (active)
same,growth,[8]; 10 µM unless noted,6.35% (active)
same,growth,[9]; 10 µM unless noted,4.62% (active)
same,growth,[10]; 10 µM unless noted,5.92% (active)
N#Cc1ccccc1-c1ccc(Cn2c(-c3cscn3)nc3c(Cl)cccc32)cc1,growth,[1]; 10 µM unless noted,86.5% (inactive)
same,growth,[2]; 10 µM unless noted,49.2% (inactive)
same,growth,[3]; 10 µM unless noted,92.4% (inactive)
same,growth,[4]; 10 µM unless noted,79.7% (inactive)
same,growth,[5]; 10 µM unless noted,99.5% (inactive)
same,growth,[6]; 10 µM unless noted,71.3% (inactive)
same,growth,[7]; 10 µM unless noted,67.9% (inactive)
same,growth,[8]; 10 µM unless noted,82.9% (inactive)
same,growth,[9]; 10 µM unless noted,89.5% (inactive)
same,growth,[10]; 10 µM unless noted,87.1% (inactive)
COc1cc(-c2nc3occn3c2-c2ccnc(NCCCNS(=O)(=O)c3ccc(O)cc3)n2)ccc1F,growth,[1]; 10 µM unless noted,110% (inactive)
same,growth,[2]; 10 µM unless noted,80.6% (inactive)
same,growth,[3]; 10 µM unless noted,-7.42% (active)
same,growth,[4]; 10 µM unless noted,67.1% (inactive)
same,growth,[5]; 10 µM unless noted,105% (inactive)
same,growth,[6]; 10 µM unless noted,110% (inactive)
same,growth,[7]; 10 µM unless noted,91.6% (inactive)
same,growth,[8]; 10 µM unless noted,110% (inactive)
same,growth,[9]; 10 µM unless noted,54.4% (inactive)
same,growth,[10]; 10 µM unless noted,26.2% (inactive)
